Bioassay records deposited in PubChem BioAssay by National Center for Advancing Translational Sciences (NCATS).
Pf growth 96h = P. falciparum growth inhibition at 96 hours | P. falciparum luciferase reporter growth, 96 h | Potency, µM (highest dose often 28.7 µM), for the others: top-dose activity change, negative = inhibition, usual class: inhibitors | actives 6.9% (n = 320,000); note: potency is the fitted concentration of half-maximal effect; % is set by controls: 0 for no effect and ±100 for the full control effect
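Luminescence readout: decreased luciferase signal marks inhibited growth of reporter-expressing P. falciparum in infected red cells (2% hematocrit, 0.05% parasitemia final), exposed to compound two generations (96 h, 37 C, 5% CO2).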
NS1 inh = blocks influenza NS1 protein function; Potency, µM (highest dose often 46.1 µM), inactives show at the top dose activity, positive = more growth; actives 0.4% (n = 270,000); AID 2326; calls by dose curve; note: potency is the fitted concentration of half-maximal effect; actives are rising curves; nearly all actives have a fitted effect of over 50% in size
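A cell-based growth assay was used: compounds that relieve NS1-induced slow growth of budding yeast raise OD600. Assay medium was yeast nitrogen base with ammonium sulphate and -URA supplement, pH 6.0, with 2% galactose.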
CHX counter = counter-screen for Shiga toxin inhibitors: cycloheximide protein synthesis inhibition; cell reporter, cycloheximide protein synthesis inhibition counterscreen; max response, %; actives 12% (n = 300,000); in the data active = max response mostly above about 13%, no sharp cut-off; inactive = mostly below about 14%; note: read at 38.3 µM for the half of the compounds with a filed dose; 0% is about no effect
Pf growth 48h = inhibits P. falciparum growth in the first generation, 48 h; P. falciparum luciferase growth in erythrocytes, 48 h; Potency, µM (top dose mostly 28.7 µM), inactives show top-dose activity change, negative = inhibition, hits mostly inhibitors; actives 5.9% (n = 310,000); note: potency is the fitted concentration of half-maximal effect; % is set by controls: 0 for no effect and ±100 for the full control effect
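Read-out is firefly luciferase luminescence from an integrated reporter in P. falciparum, so falling signal marks reduced parasite growth. Infected erythrocytes were at 2% hematocrit and 0.1% parasitemia (final) in Albumax-supplemented RPMI 1640.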
Shiga inhibitor = inhibitors of Shiga toxin in Vero cells | inhibition, % at 38.7 µM | actives 9.2% (n = 290,000) | Vero cells, Shiga toxin protein synthesis inhibition reporter; in the data active = inhibition mostly above about 28%, no sharp cut-off; inactive = mostly below about 43%; note: 0% is about no effect
SARS PLpro yeast = blocks SARS-CoV papain-like protease in a yeast assay; S. cerevisiae expressing SARS-CoV PLpro, growth rescue; Potency, µM (series often up to 32.9 µM), for the others: at the highest dose activity, positive = growth rescue, usual class: activators; actives 0.19% (n = 330,000); AID 485353; calls by dose curve; note: potency is the fitted concentration of half-maximal effect; 0% is about no effect; nearly all actives have a fitted effect of over 55% in size
An asterisk follows results filed as active; ? = inconclusive; / = no result given. Most compounds without a hit are left out; they make up all but 21% or so of the library. Unless noted, calls come from the whole dose curve; as a rule, active = well fitted inhibition curve with a large enough effect; inconclusive = small, poorly fitted or top-dose-only effect, or another doubt; inactive = no such curve, though single readings can be large or run the other way.

SMILES	Pf growth 96h	NS1 inh	CHX counter	Pf growth 48h	Shiga inhibitor	SARS PLpro yeast
CCCCn1c(=O)c(C(=O)Nc2ccccc2N)c(O)c2ccccc21	?	9.5%	-1.4	-12.4%	-5.4	-1.9%
CCOc1ccc(-c2csc(Cn3c(CN4CCN(C)CC4)nc4ccccc4c3=O)n2)cc1	?	9.2%	0.9	?	-1.1	0.3%
CCOC(=O)C1=C(C)N=c2s/c(=C\c3cccc(OCC(=O)O)c3)c(=O)n2C1c1ccccc1 (stereo unspecified)	0.928µM*	26.5%	-1.0	11.7µM*	-1.9	-1.9%
O=C(CSc1ccc2c(c1)OCCO2)N1CCN(c2ccccc2O)CC1	7.38µM*	/	/	?	/	1.4%
COC(=O)Nc1ccc(S(=O)(=O)N2CCCC(C(=O)N3CC(C)OC(C)C3)C2)cc1 (stereo unspecified)	0.8%	-2.4%	-1.8	-0.9%	8.8	0.3%
C/C(Cc1ccccc1)=N\NC(=O)c1ccc(F)cc1	?	2.6%	26.4*	14.5%	44.0	-3.6%
COc1ccc(Cl)cc1/C=C/c1ccc2cccc(O)c2n1	7.1%	2.0%	46.0*	/	73.0*	-1.2%
CCOC(=O)Nc1cccc(Nc2ccccc2)c1	/	-53.9%	11.5	-25.4%	16.3	-17.6%
CCSCCOC(=O)C1=C(C)NC(=O)NC1c1ccc2c(c1)OCO2 (stereo unspecified)	-0.3%	3.9%	-3.3	/	-9.7	21.7%
COc1ccc(NC2c3ccccc3C(=O)N2c2ccccn2)cc1Cl (stereo unspecified)	8.28µM*	1.2%	17.6	/	-8.8	25.3%
COc1ccccc1N1C(=O)CC(c2ccccc2)CC1=O	44.7%	/	/	16.9%	/	-0.3%
C/C(=N\NC(=O)c1cc(C(C)C)[nH]n1)c1ccncc1	-0.6%	-17.4%	31.6	93.2%	48.9*	0.2%
O=C(NC1CCS(=O)(=O)C1)c1ccc(-c2ccc(Br)cc2)o1 (stereo unspecified)	?	-10.0%	18.9*	/	34.9	-2.0%
COc1ccc(-c2noc(N(C)CC(=O)Nc3cccc(C(F)(F)F)c3)n2)cc1	6.4%	-35.4%	21.3*	79.5%	36.0	-9.3%
Cc1ccc(CNC(=O)CN(C)S(=O)(=O)c2ccc3c(c2)n(C)c(=O)c(=O)n3C)cc1	?	5.1%	2.2	-18.0%	-4.8	-0.6%
CCN1CCN(c2ccc(NC(C)=O)cc2Cl)CC1	?	1.2%	1.1	0.4%	6.6	15.1%
CC1CCCCC1NC(=O)/C=C/c1nc2ccccc2s1 (stereo unspecified)	?	-19.9%	30.3*	4.3%	76.0	-3.6%
CC(NCc1ccc(-c2ccccc2)cc1)C(O)c1ccccc1 (stereo unspecified)	2.33µM*	-16.2%	-7.6	2.94µM*	-18.1	-32.4%
N#CCC(=O)N/N=C/c1ccccc1Cl	?	-1.8%	3.8	182.2%	24.9	0.3%
O=C(NC12CC3CC(CC(C3)C1)C2)c1ccc(-c2ccc(Br)cc2)o1	?	8.0%	68.3*	?	107.8*	-8.2%
CSc1ccc(CN2CCN(C3CCCC3)C(CCO)C2)cc1 (stereo unspecified)	168.7%	2.1%	1.3	56.3%	-5.0	0.4%
O=c1[nH]ccc2c([N+](=O)[O-])cccc12	31.6%	-1.1%	-1.2	17.7%	-17.1	0.1%
CCOc1ccc(C2C(C(C)=O)=C(O)C(=O)N2CCc2c[nH]c3ccccc23)cc1 (stereo unspecified)	-8.3%	4.5%	-2.1	10.6%	5.5	1.6%
CCCCn1c(NS(=O)(=O)c2ccc(C)cc2)c(S(=O)(=O)c2ccccc2)c2nc3ccccc3nc21	4.15µM*	6.0%	-4.7	?	-4.9	-7.0%
N/C(=N\O)c1ccc(N2CCN(c3ncccc3C(F)(F)F)CC2)nc1	197.8%	-2.9%	38.7*	285.3%	73.5*	0.0%
SMILES	Pf growth 96h	NS1 inh	CHX counter	Pf growth 48h	Shiga inhibitor	SARS PLpro yeast
COc1ccccc1CNC(=O)COC(=O)Cn1cnc2ccccc21	?	-1.1%	-4.9	18.5%	8.2	-0.4%
Cc1ccccc1-n1c(SCC(=O)N2CCOCC2)nc(O)c(Cc2ccccc2)c1=O	-2.6%	4.6%	-1.5	50.6%	-5.2	-0.7%
Cc1ncc(CO)c(/C=N/NC(=S)Nc2ccc(C(C)C)cc2)c1O	11.7µM*	9.0%	11.6	?	5.4	-0.4%
CCN1CCN(C(=O)CCCn2c(C)c3cnn(-c4ccccc4)c(=O)c3c2C)CC1	2.62µM*	9.1%	-7.6	/	-7.9	-2.2%
O=C(Oc1ccc([N+](=O)[O-])cc1)c1cc(-c2ccccc2)nc2ccccc12	0.0%	-5.6%	-1.7	20.5%	27.6	-0.2%
S=C(NCCc1ccc(Cl)cc1)NC1CCCC1	?	-36.8%	44.4*	-8.5%	70.8*	-3.7%
O=C(COc1ccc(S(=O)(=O)N2CCCCC2)cc1Cl)N1CCOCC1	0.0%	-4.2%	2.5	-8.2%	-15.4	0.2%
COc1cccc(NC(=O)Nc2ccc(CC(=O)O)cc2)c1	2.33µM*	6.2%	-1.4	20.9%	23.8	-4.3%
O=C(Nc1ccc(N2CCN(c3ncccc3C(F)(F)F)CC2)nc1)c1cccs1	2.33µM*	-55.3%	9.3	0.37µM*	40.9	-4.9%
Cc1nc(CNS(=O)(=O)c2ccc(Br)cc2)cs1	?	6.4%	-3.0	16.8%	-9.3	1.0%
COc1ccccc1CCNC(=O)C(=O)NCC1OCCN1S(=O)(=O)c1ccccc1 (stereo unspecified)	-11.5%	-4.7%	1.3	-23.4%	-4.8	?
N#Cc1cc2ccccc2nc1SCc1ccccn1	/	-144.2%	59.4*	182.8%	147.2*	-20.2%
COc1ccccc1N1CCN(CC(=O)Nc2ccccc2C(=O)NCCc2ccccc2)CC1	?	/	/	?	/	6.0%
CCOC(=O)C1=C([Si](C)(C)C)c2ccccc2N(S(=O)(=O)C(F)(F)F)C1C(=O)OCC (stereo unspecified)	/	/	3.3	/	56.1	/
O=C(COC(=O)c1ccc(F)cc1Cl)NC1CCS(=O)(=O)C1 (stereo unspecified)	5.4%	/	/	6.7%	/	-2.0%
CC1(C)C(C=C(Cl)Cl)C1C(=O)Nc1ccc(S(=O)(=O)Nc2ncccn2)cc1 (stereo unspecified)	?	14.2%	-2.3	13.9%	3.4	-1.0%
CCOC(=O)C1=C(C)N=C2c3ccccc3C(=O)C2C1c1ccc(Cl)cc1 (stereo unspecified)	10.4µM*	20.9%	-1.0	10.4µM*	-11.7	-12.1%
COc1cc2oc(=O)ccc2cc1-c1c(OC)ccc2ccc(=O)oc12	/	/	/	/	/	2.1%
